Compound activity from PubChem.
Gal4-VP16 FLuc: Gal4-VP16 reporter inhibition counter-screen | Drosophila S2 Gal4-VP16 UAS-luciferase, luminescence, 20 h | Potency, µM (doses to about 53.6 µM), inactives show at the highest dose activity, negative = inhibition, most hits filed as inhibitors | 310,000 tested, 3.5% active;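 note: Gal4-VP16 expression switched on by copper sulfate through the metallothionein promoter; % is set by controls: 0 for no effect and ±100 for the full control effect; nearly all actives have a fitted effect of over 50% in size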
Sfp inh: blocks B. subtilis Sfp PPTase activity; 310,000 tested, 3.5% active; Biochemical Sfp PPTase activity, qHTS; AID 1490; Q9F4F7; Potency, µM, for the others: largest response in the series, negative = inhibition, actives largely listed as inhibitors;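 note: the enzyme is Sfp with the accession as filed and its product quenches rhodamine fluorescence; 0% = enzyme reaction without inhibitor and -100% = no enzyme wells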
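Step 1, compound plus 15 nM Sfp-PPTase, 15 min, room temperature. Step 2, add rhodamine-CoA (5 uM) and BHQ-2-YbbR (12.5 uM). Step 3, read 525/598 nm fluorescence at 0 and 30 min.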
PINK1 modulator: modulators of PINK1 expression. PINK1 immunofluorescence, high-content cytometry, 24 h. AID 624263. 410,000 tested, 0.2% active. Potency, µM (series often up to 76.6 µM), for inactives: top-dose activation (PINK1 increase), most hits filed as activators; active = well fitted activation curve with a large enough effect; inconclusive = small, poorly fitted or top-dose-only effect; cell line not stated here; note: % of control where 0% means no effect; nearly all actives have a fitted effect of over 65% in size
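Decision-based qHTS: stable cells, 24 h exposure to five compound concentrations, CCCP as control. Fixed cells stained for PINK1 plus nuclear, mitochondrial and cell markers, cytometer read.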
Epigenetic reg: derepresses silenced GFP reporter in murine cells; murine LDR cells, GFP reporter derepression, 30 h; Potency, µM (series often up to 53.9 µM), without a hit: at the highest dose GFP activation, actives largely listed as activators; 280,000 tested, 0.2% active; AID 1865; note: % of control where 0% means no effect; nearly all actives have a fitted effect of over 60% in size
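GFP-positive cell count by laser-scanning cytometry (objects 20–120 um) after 30 h, 37 C compound exposure of murine LDR cells; reporter is CMV-GFP integrated at a silenced locus, inducible by HDAC or DNMT inhibitors.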
ClpP mod: qHTS Assay for Activators of ClpP. Potency, µM (top dose mostly 57.5 µM), for inactives: at the highest dose activity change, negative = active. purified B. subtilis ClpP, FRET peptide cleavage, 20 min. AID 651965, 2013. 340,000 tested, 1.9% active. ATP-dependent Clp protease proteolytic subunit (Bacillus subtilis (strain 168)), P80244; active = well fitted falling curve with a large enough effect; inconclusive = small, poorly fitted or top-dose-only effect; inactive = no such curve, though single readings can be large or run the other way; note: the source files actives as falling curves though it sought activators and does not explain the sign; nearly all actives have a fitted effect of over 65% in size
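Purified B. subtilis ClpP, 10 microg/mL final in Tris/HCl pH8 with KCl, BSA, glycerol and Tween-20, cleaved an Abz/nitrotyrosine-quenched decapeptide. Fluorescence (ex 320, em 430) was read at 0 and 20 min at room temperature. Delta was normalized to 5.8 microM ADEP and DMSO/no-enzyme controls.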
RORg inh: inhibitors of mouse ROR gamma transcriptional activity | Potency, µM (highest dose often 53.6 µM), inactives show at the top dose activity change, negative = inhibition, usual class: inhibitors | Drosophila S2 Gal4-RORgamma UAS-luciferase reporter, 20 h | 310,000 tested, 5.4% active | P51450; note: % is set by controls: 0 for no effect and ±100 for the full control effect; nearly all actives have a fitted effect of over 60% in size
Target sequence (P51450 whole entry, looked up, the tested form may be a part): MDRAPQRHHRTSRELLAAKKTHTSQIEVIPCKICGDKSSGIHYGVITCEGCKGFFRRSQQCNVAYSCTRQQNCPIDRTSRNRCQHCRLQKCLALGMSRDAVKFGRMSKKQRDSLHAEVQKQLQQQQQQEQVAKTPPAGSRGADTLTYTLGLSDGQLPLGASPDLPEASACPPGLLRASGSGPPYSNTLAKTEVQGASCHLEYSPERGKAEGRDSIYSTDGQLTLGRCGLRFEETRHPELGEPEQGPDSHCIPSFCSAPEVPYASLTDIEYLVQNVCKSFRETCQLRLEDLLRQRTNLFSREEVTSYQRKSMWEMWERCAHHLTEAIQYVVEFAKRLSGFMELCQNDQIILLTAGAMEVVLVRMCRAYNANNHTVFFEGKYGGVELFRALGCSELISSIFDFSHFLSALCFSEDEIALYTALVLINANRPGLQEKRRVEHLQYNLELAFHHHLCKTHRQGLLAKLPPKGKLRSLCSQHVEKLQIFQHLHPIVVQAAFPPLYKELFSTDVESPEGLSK
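A Gal4/UAS one-hybrid system in insect cells: metallothionein-promoter Gal4–ROR gamma fusion plus Photinus luciferase reporter. Copper sulfate 700 uM final, 20 hr ambient incubation, luminescent detection after 10 min with reagent.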
ClpP inh valid: validation of B. subtilis ClpP protease hits (inhibitors). shares compounds with ClpP mod. purified B. subtilis ClpP, FRET-FV substrate cleavage, 20 min. Potency, µM (top dose mostly 57.5 µM), for the others: at the highest dose activity change, negative = inhibition, actives largely listed as inhibitors. 470 tested, 40% active; note: % is set by controls: 0 for no effect and ±100 for the full control effect; nearly all actives have a fitted effect of over 70% in size
* hit, by the source's call; u = inconclusive; x = no result given; [ ] = remark or other dose. Rows were chosen to be rich in hits. Some 8.1% of all compounds tested hit in one or more screens of this group. Unless noted, calls come from the whole dose curve; as a rule, active = well fitted curve in the direction sought with a large enough effect; inconclusive = small, poorly fitted or top-dose-only effect, or another doubt; inactive = no such curve, though single readings can be large; an effect the other way counts as inactive or inconclusive. Potency is the fitted concentration of half-maximal effect.

SMILES	Gal4-VP16 FLuc	Sfp inh	PINK1 modulator	Epigenetic reg	ClpP mod	RORg inh	ClpP inh valid
O=S(=O)(c1ccc2c(c1)CCCC2)N1CCN(c2nc(-c3cccs3)nc3ccccc23)CC1	x	x	-1%	x	8.9µM*	x	24µM*
Cn1c(-c2ccc(CN3CCCCC3)o2)nc2ccccc21	u	2%	2%	4%	3.5µM*	u	17µM*
COc1ccc(CC(=O)NCCc2sc(-c3ccc(Cl)cc3)nc2C)cc1OC	x	x	0%	-3%	u	x	x
COC(=O)c1ccccc1NC(=O)Cn1c(=O)n(CCC(=O)NCc2ccc3c(c2)OCO3)c(=O)c2ccccc21	x	x	0%	6%	-17%	x	x
Nc1[nH]nc2nc3ccccc3nc12	u	9%	x	0%	x	u	x
CCc1cc2c(cc3c(=O)n(CC(=O)NC(C)c4ccccc4)ncn32)s1 (stereo not drawn)	x	x	0%	0%	-11%	x	x
CC1(C)S[C@@H]2C(C(=O)O)NC(=O)N2C1C(=O)O (stereo partly drawn)	x	x	x	x	-1%	x	x
COc1ccccc1C1CN(Cc2c(C)nn(C)c2Cl)Cc2ccccc2O1 (stereo not drawn)	x	x	-1%	x	x	x	x
Cn1c(NCCN2CCOCC2)nc2c1c(=O)n(Cc1cccc(Cl)c1)c(=O)n2C	-12%	3%	0%	2%	3.2µM*	-15%	0%
COc1ccc(-c2ccc(C#N)c(SCC(=O)OCc3ccccc3)n2)cc1OC	-3%	-1%	2%	-1%	u	26%	x
O=C1C(c2ccc(C(F)(F)F)cc2)=C(Nc2ccc(Cl)cc2)c2ccccc21	x	x	0%	10%	3%	x	x
Cc1ccc(N(CC(=O)NCCc2ccccc2C)S(=O)(=O)N(C)C)cc1	x	x	0%	-5%	-3%	x	x
COc1ccc(Nc2cc(C(=O)NC3CCCC3)c3ccccc3n2)cc1	x	x	3%	-2%	38%	x	-10%
COc1ccc(-c2noc(CSc3nnc(-c4ccncc4)n3-c3cccc(C)c3)n2)cc1OC	x	x	2%	-2%	1%	x	x
O=C(c1cccc([N+](=O)[O-])c1)c1ccccn1	2%	0%	0%	-3%	1%	1%	x
O=C(Nc1ccc(Br)cc1)C1CCCC1	1%	8%	1%	x	3%	-21%	x
CSc1ncc(C(=O)Nc2ccc(C)c(Cl)c2)c(-c2ccccc2)n1	x	x	u	-3%	u	x	x
CCCC(=O)Nc1cc(-c2nc3ncccc3o2)ccc1C	0%	15%	1%	-1%	3.2µM*	-16%	24µM*
COc1ccc(-c2ccc(C(=O)NCC3Cc4cccc(-c5nc(C)cnc5C)c4O3)o2)cc1 (stereo not drawn)	x	x	1%	x	x	x	x
CCOC(=O)c1ccc(NC(=O)CN2C(=O)COc3ccc(Cl)cc32)cc1	x	x	2%	-1%	-4%	x	x
CCCn1c(=O)c2c(C(F)(F)F)cc(-c3ccco3)nc2n(CCC)c1=O	4%	12%	-6%[38.3 µM]	-1%	1.8µM*	-22%	6.9µM*
CS(=O)(=O)N(Cc1ccccc1)c1ccc(C(=O)Nc2cccc(Cl)c2)cc1	x	x	0%	-1%	-12%	x	x
Cc1ccc(C)c2[nH]c(=O)c(CN(CCCN(C)C)C(=O)NCc3ccccc3)cc12	-9%	-3%	-1%	0%	3.5µM*	11%	u
CCCCCSc1nnc2c(n1)OC(CC)Nc1ccc(Br)cc1-2 (stereo not drawn)	x	x	0%	0%	-1%	x	x
c1nc2n(n1)C1=C(CCCC1)C1(CCCCC1)N2	u	23%	0%	-1%	10µM*	2.5µM*	-1%
